Results from PubChem BioAssay AID1986 (Sanford-Burnham Center for Chemical Genomics, 2009).
Screen size: about 290,000 compounds; about 890 (0.31%) were called active. Rule as the data show it: active = inhibition mostly above about 52% (no sharp cut-off); inactive = mostly below about 76%. Shown is part of a subset that was picked to be rich in actives.

Assay: inhibitors of HIV fusion peptide binding, primary screen, biochemical, uHTS, fluorescence dequenching (AID 1986)
Settings: cell-free peptide binding, 30 min, stronger effect = higher value
[1] = measured here: repeat confirmation average inhibition, at 18.6 µM

Compound	inhibition (at 20 µM)	inhibition [1] [%]
N#C/C(=C\c1ccc(N2CCOCC2)o1)C(=O)N1CCOCC1	53.5% (active)	83.9
O=C(O)C(Cc1ccccc1)N1C(=O)/C(=C/c2ccccc2)SC1=S (centres undefined)	21.1% (inactive)	–
CC12CC3CC(C)(C1)CC(C(=O)NC1=NCCS1)(C3)C2	-1.5% (inactive)	–
O=c1c2ccc([N+](=O)[O-])c3cccc(c32)c2nc3ccccc3n12	10.2% (inactive)	–
Cc1ccc(S(=O)(=O)/N=C2/NC(=O)/C(=C/c3ccccc3)S2)cc1	59.7% (inactive)	46.5
CC(=O)c1cc(NC(=O)c2cccc(C(F)(F)F)c2)c(=O)oc1/C=C/N(C)C	75.6% (active)	91.6
COC(=O)c1c(NC(=O)C2COc3ccccc3O2)sc2c1CCN(Cc1ccccc1)C2 (centres undefined)	3.6% (inactive)	–
N#Cc1c(-c2ccccc2)nc(SCC(=O)Nc2ccccc2F)[nH]c1=O	14.2% (inactive)	–
COc1ccc(NC(=S)NNc2ccc(S(=O)(=O)Nc3ccccc3C(=O)O)cc2[N+](=O)[O-])cc1	52.4% (active)	–
Cc1cc(S(=O)(=O)N2CCN(c3ccccn3)CC2)c(C)cc1Cl	-0.6% (inactive)	–
O=C1OC(c2ccc(F)cc2)=C/C1=C\c1ccc([N+](=O)[O-])o1	77.6% (active)	–
Cc1ccccc1C(=O)Nc1ccc2c(C#N)c3nc4ccccc4nc3n2c1	92.7% (active)	–
c1ccc(Oc2ncnc3sccc23)cc1	-1.5% (inactive)	–
CC(=O)c1sc(Nc2cccc(C)c2)nc1C	0.2% (inactive)	–
Cc1ccn2c(Nc3ccc4c(c3)OCO4)c(-c3ccccn3)nc2c1	114% (active)	–
Cc1nc(Oc2cccc(Cl)c2)c2oc3ccccc3c2n1	-0.8% (inactive)	–
COc1cc(CNCCc2ccc(S(N)(=O)=O)cc2)ccc1OCC(=O)NC(C)(C)C	-0.7% (inactive)	–
Cc1cccc2c1N(C(=O)c1ccco1)C(C)(C)c1ssc(=S)c1-2	-4.4% (inactive)	–
CCN1CCN(Cc2c(O)ccc3c2O/C(=C\C=C\c2ccccc2)C3=O)CC1	53.7% (active)	–
COc1ccc(-c2nn(-c3ccccc3)cc2/C=C2/SC(=S)N(CCC(=O)O)C2=O)cc1	-0.4% (inactive)	–
COc1ccc(N2CC(O)=C(c3n(C)c4ccccc4[n+]3C)C2=N)cc1	1.6% (inactive)	–
CC1=CC(=C(C#N)c2nc3ccccc3s2)C=C(C)N1c1ccc(F)cc1	66.4% (active)	–
Cc1ccc(C)c(N2C(=N)S/C(=C\c3ccc(-c4ccccc4C(=O)O)o3)C2=O)c1	52.1% (inactive)	18.9
O=C(N/N=C/c1cc(Br)cc(Br)c1O)c1ccncc1	103% (active)	59.2
COc1ccc(NCC(=O)N/N=C(\C)c2cc3ccccc3o2)cc1	-3.3% (inactive)	–

Compound	inhibition (at 20 µM)	inhibition [1] [%]
COc1ccc(N(CC(=O)N2CCc3ccccc3C2)S(C)(=O)=O)cc1	-1.6% (inactive)	–
Cc1cc(-n2c(C)cc(C(=O)CSc3ccc4c(c3)OCCO4)c2C)no1	2.6% (inactive)	–
COc1ccc(Cl)cc1N1C(=O)CN(Cc2cc(OC)c(OC)c(OC)c2)C1=S	1% (inactive)	–
O=C1c2cccc3c(N4CCCCC4)ccc(c23)C(=O)N1CCO	-0.2% (inactive)	–
O=C(O)C(Cc1ccccc1)N1C(=O)/C(=C/c2cccs2)SC1=S (centres undefined)	17.7% (inactive)	–
Cc1[nH]c2ccccc2c1/C=C/c1cc[n+](C)cc1	144% (inactive)	–
Cc1sc2nc(C3CC3)nc(N3CCN(S(=O)(=O)c4ccc(F)cc4)CC3)c2c1C	-0.3% (inactive)	–
COc1ccc(/C=C2\C(=O)NC(=S)N2C(=O)c2ccc(C)cc2)cc1	63.6% (active)	–
NC(=O)CC1Nc2cccc3cccc(c23)NC1=O (centres undefined)	57.4% (active)	–
Cc1ccc(SCCNCc2ccco2)cc1	0.3% (inactive)	–
O=C1NN(c2ccccc2)C(=O)/C1=C\c1ccc(-c2cc([N+](=O)[O-])ccc2O)o1	53.6% (inactive)	15
CC(C)(Oc1ccc(Cl)cc1)C(=O)Nc1ccncc1	-1.9% (inactive)	–
O=C(Nc1ccnn1C1CCN(Cc2ccc(Cl)cc2)CC1)C1CCCC1	1.4% (inactive)	–
S=C(Nc1ccc(Oc2ccccc2)cc1)N1CCOCC1	-0.2% (inactive)	–
N#Cc1c(-c2ccccc2)nc(SCC(=O)Nc2ccccc2)[nH]c1=O	22% (inactive)	–
CC(Oc1ccccc1)C(=O)Nc1oc(-c2ccco2)c(-c2ccco2)c1C#N (centres undefined)	76.1% (active)	–
COc1cccc(/C=N/n2c(C3CCCCC3)n[nH]c2=S)c1	0.5% (inactive)	–
CC(=C\c1ccccc1)/C=C1/SC(=S)N(CCC(=O)O)C1=O	26.1% (inactive)	–
COc1ccccc1N1C(=O)C2C(C(=O)c3ccccc3)=NN(c3ccccc3OC)C2C1=O (centres undefined)	59.5% (inactive)	13.2
CN1CC=C2C(C#N)=C(N)C(C#N)(C#N)C(Cc3ccccc3)C2C1 (centres undefined)	52.9% (active)	–
Cc1c2ccccc2nc2c(F)c(NCCO)c(F)c(F)c12	23.4% (inactive)	–
O=C1OC(/C=C/c2ccc(Cl)cc2)=NC/1=C/c1ccco1	56.5% (active)	–
COc1cc(/C=C(\C#N)c2nc(-c3cc4ccccc4oc3=O)cs2)ccc1O	31.9% (inactive)	–
CC1=CC(=O)c2c(O)ccc(O)c2C1=O	68.3% (active)	–
CCCCC1=CC2=CC(=O)C(C)(OC(=O)CCc3ccccc3)C(=O)C2=CO1 (centres undefined)	41.7% (inactive)	–

Compound	inhibition (at 20 µM)	inhibition [1] [%]
N#C/C(=C/c1ccc(N2CCCCC2)o1)C(=O)Nc1ccc(Cl)cc1	44.8% (inactive)	–
Cc1ccc(S(=O)(=O)NC(=O)c2ccc(-c3ccc(C)c4ccccc34)o2)cc1	23.3% (inactive)	–
O=c1[nH]c2c(cc1CNCCN1CCOCC1)c(-c1cccc(F)c1)nn2-c1ccccc1	-1.4% (inactive)	–
N#Cc1c(-c2ccco2)cc(-c2ccccc2)[nH]c1=O	50.8% (inactive)	12.4
NC(=O)c1ccccc1NCC(=O)c1ccc(Cl)cc1	1.4% (inactive)	–
C/C(CC(=O)Nc1ccc(Cl)c(C(F)(F)F)c1)=N\NC(=O)c1ccccc1O	26.3% (inactive)	–
Cc1ccc(NC(=O)c2ccccc2NS(=O)(=O)c2ccc(Cl)s2)cc1	56.3% (inactive)	29
CC(=O)c1ccc2c(c1)C1C=CCC1C(C(=O)O)N2 (centres undefined)	58.7% (inactive)	17.4
N#CC1=C(N)C(C#N)(C#N)C2(CCC3(CC2)OCCO3)C2CC3(CC=C12)OCCO3 (centres undefined)	5.6% (inactive)	–
COc1ccc(OC)c(/C=c2\sc3nc(-c4cccs4)nn3c2=O)c1	60.9% (active)	58
CCCC1=NN2C(=N)/C(=C\c3ccc(SCc4ccco4)o3)C(=O)N=C2S1	-0.5% (inactive)	–
COC1OC(COC(=O)c2ccccc2)C(OC(=O)c2ccccc2)C1OC(=O)c1ccccc1 (centres undefined)	-0.6% (inactive)	–
COc1cc(N2CCCC2)c(OC)cc1/C=C(/C#N)c1ccc(F)cc1	15.6% (inactive)	–
O=C(N/N=C/c1ccc([N+](=O)[O-])o1)c1cn(-c2ccccc2)nc1-c1ccc(Cl)cc1	64% (active)	–
O=C1NN(c2ccccc2)C(=O)/C1=C/c1ccc(Sc2cccc3ccccc23)o1	71.8% (active)	–
CC(=O)NS(=O)(=O)c1ccc(N=c2ssc3c2-c2cc(C)c(C)cc2NC3(C)C)cc1	51.7% (inactive)	11.3
Cc1c(C(=O)O)sc2nc(/C=C/c3cccc(F)c3)[nH]c(=O)c12	27.7% (inactive)	–
Cn1c(SCC(=O)Nc2ccc3c(c2)OCCO3)nnc1C1CC1	0.2% (inactive)	–
CCCC1Nc2ccc(C(=O)O)cc2C2C=CCC12 (centres undefined)	49.7% (inactive)	–
Cc1ccc(NC(=O)c2ccc(NCCc3ccccc3)c([N+](=O)[O-])c2)cc1F	2.5% (inactive)	–
COc1ccc(/C=c2\s/c(=C/C(=O)c3ccc(C)cc3)[nH]c2=O)c(OC)c1	47.8% (inactive)	–
CSc1ccccc1C(=O)NCC(c1ccco1)N(C)C (centres undefined)	-2.2% (inactive)	–
N#C/C(=C/c1ccc(-c2ccc(Br)cc2)o1)C(=O)NC1CCCCC1	3.7% (inactive)	–
COc1ccccc1CC(=O)Nc1cccc2c1CCCC2	-2.5% (inactive)	–
O=C(CCN1C(=O)/C(=C/c2ccco2)SC1=S)Nc1ccc(O)cc1C(=O)O	52.5% (inactive)	30.6

Compound	inhibition (at 20 µM)	inhibition [1] [%]
Cc1ccc(/C=C/C2=Cc3c(sc(NC(=O)CSc4n[nH]c(N)n4)c3C#N)C(C)(C)C2)o1	149% (inactive)	–
COc1ccc(CC(=O)N/N=C/c2ccc(-c3cccc(C(=O)O)c3)o2)cc1OC	28.8% (inactive)	–
Cc1ccc(NC2=NCC(=O)N2c2ccc3c(c2)OCCO3)c(C)c1	0.4% (inactive)	–
Cn1cccc1/C=C1\SC(=S)N(NC(=O)c2ccccc2Cl)C1=O	22.1% (inactive)	–
COc1cc(/C=C2/C(=O)NN(c3cccc(C)c3)C2=O)cc([N+](=O)[O-])c1O	30.3% (inactive)	–
Cc1ccc(N2C(=O)[C@@H]3C(C(=O)CN4C(=O)c5ccccc5C4=O)=NN[C@@H]3C2=O)c(C)c1	-2.5% (inactive)	–
COC(=O)Cn1c(C)c(/C=C/c2cc[n+](C)cc2)c2ccccc21	46.3% (inactive)	–
CCCNC(=O)Cn1c(=O)/c(=C\c2ccc(-c3cccc([N+](=O)[O-])c3)o2)s/c1=C\C(=O)C(C)(C)C	23.1% (inactive)	–
CCN(CC)Cc1c(O)ccc2c(-c3ccccc3)cc(=O)oc12	-2.2% (inactive)	–
O=C(Nc1nc(-c2ccccc2)cs1)c1ccccc1NS(=O)(=O)c1ccc(F)cc1	71.5% (active)	–
COc1ccc(CNc2nc3nc(-c4ccccc4)cc(=O)n3[nH]2)cc1OC	0.4% (inactive)	–
O=C(O)CN1C(=O)/C(=C\c2ccccc2OCc2ccc(F)cc2)SC1=S	60.3% (inactive)	36.9
Cc1c(C#N)c(O)[nH]c(=O)c1N=Nc1ccc(S(N)(=O)=O)cc1	12% (inactive)	–
Cc1cccc(Nc2nc(C)cc(C)n2)c1	1.1% (inactive)	–
COc1cc(OC)c(OC)cc1CN1CCc2ccccc2C1	1% (inactive)	–
COc1cc2c(cc1NC(=S)NC(=O)/C=C/c1ccc(OC)c(OC)c1)oc1ccccc12	1.2% (inactive)	–
Cc1nn(-c2ccccc2)c(N2CCCC2)c1/C=N/Nc1ccc(S(=O)(=O)Nc2ccccc2)cc1[N+](=O)[O-]	-3.9% (inactive)	–
O=[N+]([O-])c1ccccc1OCCCNCc1ccccc1	1.6% (inactive)	–
CCOC(=O)CC1C(=O)NCCN1c1nc2c(C)cccn2c(=O)c1/C=C1\SC(=S)N(CC(C)C)C1=O (centres undefined)	117% (active)	–
O=C(COC(=O)CCCOc1ccccc1)NNC(=O)c1ccc([N+](=O)[O-])cc1	-0.7% (inactive)	–
COc1ccc(OC)c(N=Cc2c(O)c3ccccc3oc2=O)c1	37.7% (inactive)	–
CCC1=NN2C(=N)/C(=C\c3cccn3-c3ccc(Cl)cc3)C(=O)N=C2S1	30.5% (inactive)	–
Cc1cc(/C=C2/C(=N)N3C(=NC2=O)SN=C3S(C)(=O)=O)c(C)n1-c1ccc(F)cc1	75.8% (inactive)	45.6
COc1ccc(CC(=O)Nc2c(C(=O)N3CCN(c4ncccn4)CC3)oc3ccccc23)cc1	-0.6% (inactive)	–
